This is a sample that favours compounds with a hit; in the whole collection about 6.5% have one here.
VACV mCherry inh: inhibitors of vaccinia virus infection (mCherry reporter signal); Vaccinia virus mCherry reporter infection, fluorescence; Potency, µM (highest dose often 36.5 µM), actives largely listed as inhibitors; actives 0.63% (n = 310,000); AID 720579; calls by dose curve; tested in A549 cells; note: nearly all actives have a fitted effect of over 35% in size
MARV entry inh: inhibitors of Marburg virus binding or cell entry. actives 1.8% (n = 300,000). Potency, µM (highest dose often 37.8 µM), actives largely listed as inhibitors. AID 540276. Marburg virus pseudotyped entry inhibition, cell reporter; calls by dose curve; tested in HEK293 cells
FMDV inh: blocks foot and mouth disease virus; FMDV antiviral cell-based qHTS; actives 1.2% (n = 410,000); Potency, µM (series often up to 57.9 µM), hits mostly inhibitors; calls by dose curve; tested in HEK293T cells; note: read-out not given here; nearly all actives have a fitted effect of over 45% in size
Vaccinia Venus: inhibitors of vaccinia virus (Venus reporter); Potency, µM (highest dose often 36.5 µM), most hits filed as inhibitors; actives 0.46% (n = 330,000); Vaccinia virus Venus reporter expression, fluorescence; calls by dose curve; tested in A549 cells; note: nearly all actives have a fitted effect of over 30% in size
HCMV inh: human cytomegalovirus inhibition. HFF cells, HCMV-luciferase reporter, 72 h; active compounds read low. activity change, negative = inhibition, % at 57.5 µM. actives 4.5% (n = 410,000); in the data active = activity change below about -60%; inconclusive = no clear call, values can overlap the other calls; inactive = above about -39%
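Two compound doses tested in HFFs infected with HCMV-luciferase, MOI 1 PFU/cell, 72 h at 37C. Lysate luminescence read with OneGlo; data normalized against buffer-only and 10uM Salinomycin inhibitor controls.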
LASV entry inh: inhibitors of Lassa virus binding or cell entry; Potency, µM (doses to about 37.9 µM), most hits filed as inhibitors; actives 1.2% (n = 300,000); Lassa virus pseudotype entry inhibition, cell reporter; calls by dose curve; tested in HEK293 cells; note: nearly all actives have a fitted effect of over 50% in size
Numbers stand for hits; . = inactive; ? = inconclusive; / = no result given; + = active, no number; [ ] = remark or other dose.

SMILES | VACV mCherry inh | MARV entry inh | FMDV inh | Vaccinia Venus | HCMV inh | LASV entry inh
CN(C)S(=O)(=O)c1ccc(-c2csc(N/N=C/c3ccco3)n2)cc1 | ? | ? | 6.3µM | . | . | 8.9µM
Cc1ccccc1C(=O)n1nc(-c2ccco2)nc1NCc1ccc(Cl)cc1 | . | . | . | . | . | ?
Cc1noc(C)c1-c1nccc(NCCN2CCOCC2)n1 | / | / | . | / | / | /
CC(CNc1nc2ccccc2c2nc(-c3ccccc3)nn12)c1ccccc1 (stereo unspecified) | . | . | ? | . | -94 | /
O=C(NCCOc1nc(N2CCCCC2)nc(N2CCCCC2)n1)Nc1ccccc1 | . | ? | . | . | ? | .
CCOc1ccc(N(CC)C(=O)COc2cc(=O)n(C)c3ccccc23)cc1 | / | / | . | / | -103 | /
CC(=O)C(C)n1c(CN(C)Cc2ccccc2)nc2c1c(=O)n(C)c(=O)n2C (stereo unspecified) | . | ? | . | . | . | .
O=C(Nc1cccc2ncccc12)c1ccc(F)cc1 | . | . | . | . | -64 | .
Cc1nnc(NC(=O)c2nc(SCc3ccccc3F)ncc2Cl)s1 | . | . | . | . | . | .
CC(=O)N1CCSc2ccc(S(=O)(=O)NCCc3ccc(Cl)cc3)cc21 | .[7.34 µM] | / | . | .[7.34 µM] | -60 | /
CCN1C(=O)[C@H]2[C@@H](c3ccc(-c4ccc(OC)cc4)cc3)N3CCC[C@@]3(C(=O)OC)[C@H]2C1=O | . | / | . | . | -101 | /
CC(C)c1ccc(C2c3c(-c4ccccc4O)n[nH]c3C(=O)N2CCc2ccccc2)cc1 (stereo unspecified) | . | ? | . | ? | -100 | ?
CCOC(=O)c1cccc(NC(=O)C2CCN(S(=O)(=O)c3cccs3)CC2)c1 | / | ? | 25µM | / | . | ?
CCn1c(C(=O)NCc2ccccc2Br)cc2oc3ccccc3c21 | ? | ? | . | . | -71 | /
COc1cccc(CNC(=O)c2c(OC)cc(=O)n3c2CCN(C(=O)c2cc(C)ccc2C)CC3)c1 | . | / | . | . | / | /
O=c1oc2ccccc2cc1-c1cn2ccccc2n1 | . | ? | 7.9µM | ? | -63 | 1.8µM
COc1ccc(-c2coc3c(C(=O)NCc4ccco4)cccc23)c(C)c1 | . | / | . | . | ? | /
Cc1c(C(=O)N2CCN(c3ccc([N+](=O)[O-])cc3)CC2)sc2ncn(CC(=O)N3CCOCC3)c(=O)c12 | . | ? | . | . | -80 | .
Cc1ccc(C)c(N2CCN(C(=O)c3cccn3-c3nnc(N4CCCCC4)s3)CC2)c1 | . | / | . | . | . | .
FC(F)(F)c1ccccc1CN1CCN(C2CCCCCC2)CC1 | / | 8.2µM | . | / | ? | ?
O=C(CN1CCCC1)Nc1ccc(-c2nc3cc(NC(=O)CN4CCCC4)ccc3o2)cc1 | / | ? | . | / | -100 | ?
COc1ccc(NC(=O)C(Cl)=C(Cl)Cl)cn1 | . | ? | . | . | . | ?
COC(=O)c1ccc(C(=O)NCC2Cc3cc(F)cc(-c4cncnc4)c3O2)cc1 (stereo unspecified) | . | / | . | . | / | /
CCOc1cccc(C(=O)Nc2ccc(NC(=O)c3cc4ccccc4o3)c(OC)c2)c1 | . | ? | . | . | . | ?
CCOC(=O)c1cccc(NC(=O)COc2nsnc2N2CCOCC2)c1 | . | ? | 25.1µM | . | . | /
SMILES | VACV mCherry inh | MARV entry inh | FMDV inh | Vaccinia Venus | HCMV inh | LASV entry inh
CC1O[C@@H](O[C@H]2C(Oc3cc(O)c4c(=O)cc(-c5ccc(O)cc5)oc4c3)OC(CO)C(O)C2O)C(O)C(O)C1O (stereo partly specified) | . | / | . | . | / | /
CC[C@@H]1Cn2c(c3nc(-c4ccccc4)nc-3n(C)c2=O)N1 | / | / | . | / | / | /
O=C1Nc2ccc([N+](=O)[O-])cc2C1(O)N1CCCCC1 (stereo unspecified) | . | . | . | . | . | .
COc1ccccc1CNc1ncnc2c1nc1n2CCCC1 | . | ? | . | . | . | ?
O=C(N/N=C(\Cc1ncc[nH]1)c1ccccc1)c1ccccc1 | / | / | / | / | -77.6 | /
COCCn1c(=O)c(-c2cccs2)nc2cnc(N(C)C)nc21 | / | / | . | / | / | /
CC(Oc1ccc(Br)cc1)C(=O)NCC1(N2CCCCC2)CCCCC1 (stereo unspecified) | / | / | . | / | . | /
Cc1ccc(C(=O)N2CCN(c3ncccn3)CC2)cc1 | / | / | . | / | . | /
CCOc1ccc(C(C(=O)NC2CCCC2)N(Cc2ccccc2)C(=O)c2nsc(Cl)c2Cl)cc1 (stereo unspecified) | / | / | . | / | . | /
COc1ccc(C2=Nn3c(nnc3-c3ccc(OC)cc3)SC2)cc1 | / | ? | ? | / | -101 | 1.3µM
N#C/C(C(=O)NCc1ccco1)=C1\S[C@@H](Cc2ccc(Cl)cc2)C(=O)N1c1ccccc1 | / | . | / | / | / | /
O=C(Nc1ccccc1F)Nc1ccccc1F | / | / | . | / | . | /
O=C(N/N=C/c1ccc([N+](=O)[O-])cc1)c1cccc2cc[nH]c12 | / | . | . | / | . | .
O=C(O)C(S)[C@@H](S)C(=O)O (stereo partly specified) | . | / | . | . | / | /
CCOC(=O)c1cccc(NC(=O)CCn2cccc2)c1 | / | . | . | . | . | 8.91µM
CCOC(=O)N1CCN(C(=O)CCl)CC1 | 2.24µM | ? | ? | 3.16µM | . | ?
C/C(=N/NC(=O)c1cc(C2CC2)[nH]n1)c1cccs1 | . | 10µM | . | . | . | 2.6µM
Cc1ccc(NC(=O)C(OC(=O)c2ccc(O)cc2)c2ccccc2)cc1Cl (stereo unspecified) | / | . | . | / | . | ?
COc1ccc(CCNC(=O)c2cc(=O)[nH]c3ccccc23)cc1 | . | ? | . | . | . | /
Cc1cc(N[C@@H](CC(C)C)C(=O)O)nc(Cc2ccccc2)n1 | / | . | / | / | / | /
COC(=O)c1[nH]c2ccccc2c1NC(=O)CN1CCN(C/C=C/c2ccccc2)CC1 | . | 18.3µM | / | ? | -61.0 | ?
COc1ccccc1C(=O)NCc1ccccc1 | / | . | . | / | . | .
O=C(CSc1n[nH]c(-c2ccccn2)n1)Nc1cccc(Cl)c1 | ? | ? | . | . | -98.2 | ?
CN(C)CCn1c2ccccc2c2nc3ccc([N+](=O)[O-])cc3cc21 | . | ? | . | ? | -108.3 | ?
CN(C)S(=O)(=O)c1cccc(NC(=O)c2cc(-c3cccs3)nn2-c2cccc(Cl)c2)c1 | . | ? | . | . | -106 | ?
COc1cc(/C=C/C(=O)N2CCN(C(=O)/C=C/c3cc(OC)c(OC)c(OC)c3)CC2)cc(OC)c1OC | . | . | . | . | / | .
CCOC(=O)C1(CCCc2ccccc2)CCN(C(=O)c2ocnc2C)CC1 | . | . | . | . | . | 2.8µM
Cc1ccc(C(=O)N(CCN2CCCCC2)CC2CCCN(C3CCCC3)C2)s1 (stereo unspecified) | . | 8.9µM | . | . | . | ?
CCCC[C@@H](C)C[C@@H](C)C(=O)N(C)[C@@H](CC(C)C)C(=O)N[C@H](C(=O)N(C)[C@H](C(=O)N1C[C@@H](O)C[C@H]1C(=O)N1C(=O)C=C[C@@H]1C)C(C)C)C(C)OC(C)=O (stereo partly specified) | ? | / | ? | 10µM | / | /
